An excerpt weighted towards active compounds, which were near 2.4% of everything screened.
D2 PAM-1 = potentiates the human D2 dopamine receptor allosterically | P14416 | DiscoveRx D2 beta-arrestin cells, luminescence, 90 min; 100% = 57 uM dopamine signal | AID 624464 | potentiation, % (concentration not given with the values) | 360,000 compounds, 0.23% hits; in the data active means potentiation above about 50%; inconclusive means mostly about 30% to 49%
Target sequence (P14416 whole entry, looked up): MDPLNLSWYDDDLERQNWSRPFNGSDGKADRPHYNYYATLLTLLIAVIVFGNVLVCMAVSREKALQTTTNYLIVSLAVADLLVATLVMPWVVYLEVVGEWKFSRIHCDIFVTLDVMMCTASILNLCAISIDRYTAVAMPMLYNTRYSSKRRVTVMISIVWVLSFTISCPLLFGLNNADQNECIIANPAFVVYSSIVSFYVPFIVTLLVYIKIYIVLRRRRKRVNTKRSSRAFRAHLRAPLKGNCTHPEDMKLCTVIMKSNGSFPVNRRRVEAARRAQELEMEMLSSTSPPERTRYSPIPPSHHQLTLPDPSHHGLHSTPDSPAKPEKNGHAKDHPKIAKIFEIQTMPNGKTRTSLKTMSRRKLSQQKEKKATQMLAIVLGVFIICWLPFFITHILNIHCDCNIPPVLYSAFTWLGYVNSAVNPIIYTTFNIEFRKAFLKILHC
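PathHunter beta-arrestin assay in DiscoveRx D2 cells. Compounds were added with an EC20 of dopamine (50 nM final) for 90 min at 37 deg C. Luminescence was read 1 h after detection reagent, with 57 uM dopamine as the EC100 control.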
D2 PAM-2 = D2 dopamine receptor (human) potentiation; 340,000 compounds, 0.34% hits; AID 485347; potentiation, % at 10 µM; P14416; HEK293 T-REx D2, calcium flux, EC20 dopamine potentiation;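 active means potentiation over 3 SD above the plate norm, cut at about 30% in these data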
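Using a no-wash calcium dye in inducible, force-coupled HEK293 Trex cells expressing D2, we tracked fluorescence each second for 180 s after compound, then for 180 s after EC20 dopamine to detect augmented signalling.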
B2AR arrestin = recruits beta-arrestin to the human beta2-adrenergic receptor; beta-arrestin recruitment to beta2AR, cell-based reporter; Potency, µM (highest dose often 46.1 µM), hits mostly activators; 330,000 compounds, 0.02% hits; AID 492947; further: nearly all actives have a fitted effect of over 65% in size
D2 ag-1 = human D2 receptor agonism in beta-arrestin assay; activation, % (no concentration beside the values); DiscoveRx PathHunter D2 beta-arrestin, luminescence, 90 min; 100% = 57 uM dopamine signal; AID 624465; 360,000 compounds, 0.084% hits; in the data active means activation above about 40%; inconclusive means between about 15% and that limit
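DiscoveRx PathHunter D2 beta-arrestin cells (2,100/well) attached overnight, then compound-stimulated 90 min at 37 C in HBSS/10 mM HEPES/0.1% Tween-20 buffer; beta-galactosidase complementation read by luminescence after 1 h at ambient temperature. Dopamine 57 uM final (EC100) as control.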
D2 ag-2 = D2 dopamine receptor (human) agonism. AID 485358. 340,000 compounds, 0.53% hits. HEK293 T-REx D2 cells, calcium flux agonist mode. activation, % at 2 µM. P14416;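 active means activation over 3 SD above normal in the single-dose calcium agonist read, cut at about 30% in these data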
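Agonism scored from kinetic calcium signal (1 read/sec, 180 s) following compound pin transfer, after a 10 s baseline. Cells: HEK293 Trex line expressing inducible D2 receptor coupled to calcium, dye-loaded after overnight culture at 30 C.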
D2 antag = antagonists of human D2 dopamine receptor; P14416; HEK293 TREx D2 cells, calcium flux, dopamine EC80; inhibition, % at 10 µM; 340,000 compounds, 2% hits; AID 485344; in the data active means inhibition above about 30%; inactive means below that, where a call was filed
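Cells plated overnight at 30 C with tetracycline; no-wash calcium dye, 30–90 min RT; 10 s baseline; compound pinned; 180 s read; EC80 dopamine added; another 180 s read.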
D3 arrestin ag = D3 receptor agonism confirmed, beta-arrestin readout; AID 720506; Potency, µM (top dose mostly 76.9 µM), most hits filed as activators; shares compounds with D2 ag-2; 2,300 compounds, 4% hits; DiscoveRx D3 beta-arrestin cells, luminescence, 90 min; further: nearly all actives have a fitted effect of over 70% in size
D2 ag-3 = counter-screen for D3 agonists: human D2 dopamine receptor agonism. DiscoveRx PathHunter D2 beta-arrestin, luminescence, 90 min; response scale: percent relative to full dopamine signal. 2,300 compounds, 5.9% hits. Potency, µM (doses to about 76.9 µM), hits mostly activators. shares compounds with D2 ag-2; further: nearly all actives have a fitted effect of over 70% in size
Large screens that a line does not name were inactive (follow-up assays come after a bar, where shown). Unless noted, the call rests on the fitted dose curve; in most records, active means well fitted activation curve with a large enough effect; inconclusive means small, poorly fitted or top-dose-only effect; inactive means flat fitted curve, though single readings scatter.

O=c1cc(-c2cccs2)oc2ccc(Cl)cc12	none
O=C(O)CCSc1ccc([N+](=O)[O-])cc1[N+](=O)[O-]	none (no result: D2 ag-2, D2 antag) | D3 arrestin ag inconclusive | D2 ag-3 inactive
CCN(CC(=O)Nc1ccccc1C(F)(F)F)C(=O)c1ccccc1Sc1ccccc1C#N	none | D3 arrestin ag inactive | D2 ag-3 inactive
O=C(c1cc2cc(Br)ccc2o1)N1CCCCC1	none (no result: D2 ag-2, D2 antag)
O=C(O)c1cccc(-n2c(/C=C/c3ccc([N+](=O)[O-])cc3)nc3ccccc3c2=O)c1	none | D3 arrestin ag inactive | D2 ag-3 inactive
OCCN1CCN(c2nc3ccccc3nc2-c2ccccc2)CC1	none
Nc1nc(CN2CCN(c3ccccc3F)CC2)nc(N2CCCc3ccccc32)n1	D2 ag-1 inconclusive, D2 ag-2 81.8, D2 antag 78.7 | D3 arrestin ag inconclusive | D2 ag-3 inconclusive
COc1cc(C(C)=O)ccc1OCC(O)CN1CCN(c2ccccc2)CC1 (centres undefined)	D2 ag-1 46, D2 ag-2 85, D2 antag 85 | D3 arrestin ag inconclusive | D2 ag-3 inconclusive
CCC(C)Nc1ccc(NC(C)CC)cc1 (centres undefined)	none | D3 arrestin ag inactive | D2 ag-3 inactive
Cc1c2c(nc3c(C)cccc13)OC(C)C2 (centres undefined)	none | D3 arrestin ag inactive | D2 ag-3 inactive
COc1ccccc1N1CCN(C2CCN(S(=O)(=O)c3ccc(NC(C)=O)cc3)CC2)CC1	D2 ag-1 inconclusive, D2 ag-2 48.9, D2 antag 31.7 | D3 arrestin ag inactive | D2 ag-3 inactive
O=C(c1ccccc1)N1CCN(Cc2cccc(Oc3ccccc3)c2)CC1	D2 ag-2 49.4 | D3 arrestin ag inactive | D2 ag-3 inactive
COc1ccc(CCN2CC(C(=O)N(C)CC(=O)Nc3ccc(Cl)c(C(F)(F)F)c3)CC2=O)cc1OC (centres undefined)	none | D3 arrestin ag inactive | D2 ag-3 inactive
CCn1cc(C(=O)NCc2ccc3c(c2)OCO3)c(=O)c2ccc(C)nc21	none (no result: D2 PAM-1, D2 ag-1)
COc1cccc(-c2ncc3ccccc3c2CO)c1	none | D3 arrestin ag inactive | D2 ag-3 inactive
CC(CCN1CCN(c2ccccc2)CC1)c1ccccc1 (centres undefined)	D2 ag-2 30.7, D2 antag 72.6 | D3 arrestin ag inactive | D2 ag-3 inactive
Cc1cc(NC(=O)CSCC(=O)Nc2cc(Cl)ccc2N2CCN(C)CC2)no1	none | D3 arrestin ag inactive | D2 ag-3 inactive
N/C(=N\OC(=O)c1ccccc1)c1ccncc1	none
Cc1ccc(C(O)c2ncc(-c3cccc(F)c3)[nH]2)cc1 (centres undefined)	none (no result: D2 PAM-2, B2AR arrestin, D2 ag-2, D2 antag)
Cc1[nH]c2ccccc2c1/C=C(\C#N)C(=O)NCC1CCCO1 (centres undefined)	none
O=C(O)CCc1ccc(-c2cccs2)n1CCc1ccccc1	none (no result: D2 ag-2, D2 antag) | D3 arrestin ag inactive | D2 ag-3 inactive
O=C(OCCN1C(=O)c2cccc3c(N4CCOCC4)ccc(c23)C1=O)c1ccccc1Cl	none (no result: D2 ag-2, D2 antag) | D3 arrestin ag inconclusive | D2 ag-3 inconclusive
Cc1ccc(NCC(=O)c2ccccc2)cc1Cl	none
Cn1c(=S)[nH]c(=O)c2ncc(=O)[nH]c21	none
Cc1ccc2cc(C#N)c(N3CCCN(S(=O)(=O)c4ccccc4)CC3)nc2c1	none
C[C@H](CO)N1C[C@H](C)[C@@H](CN(C)Cc2ccc3c(c2)OCO3)Oc2ccc(NC(=O)Cn3cnnn3)cc2C1=O	none (no result: D2 PAM-2, D2 ag-2, D2 antag)
CCOC(=O)N1CCC(N2CCCC(C(=O)c3ccccc3OC)C2)CC1 (centres undefined)	D2 ag-1 inconclusive, D2 ag-2 73.7, D2 antag 70.3 | D3 arrestin ag inactive | D2 ag-3 inconclusive
COC(=O)C(NC(=O)c1ccccc1)=C1C=C(C)OC(C)=C1	none (no result: D2 ag-2)
O=C(CC1NCCc2ccccc21)Nc1ccccc1Cl (centres undefined)	none | D3 arrestin ag inactive | D2 ag-3 inactive
OCCC1CN(C/C=C/c2ccco2)CCN1Cc1ccccc1 (centres undefined)	none | D3 arrestin ag inactive | D2 ag-3 inactive
Cc1ccc2c(c1)[nH]c1c(N3CCN(Cc4ccccc4)CC3)ncnc12	none
CC(=O)c1cc2c(C)c(C(=O)c3ccccc3)oc2cc1O	D2 ag-2 35.6 | D3 arrestin ag inactive | D2 ag-3 inactive
c1ccc(CCCNCC2COc3ccccc3O2)cc1 (centres undefined)	D2 ag-2 47.8, D2 antag 85.9 | D3 arrestin ag inconclusive | D2 ag-3 inactive
OCC1(Cc2cccc(Cl)c2)CCCN(Cc2sc(N3CCCC3)nc2Cl)C1 (centres undefined)	none
COC(=O)c1cc(S(=O)(=O)NCCN2CCN(c3ccccc3F)CC2)c[nH]1	D2 antag 73 | D3 arrestin ag inactive | D2 ag-3 inactive
COc1ccc(Cl)cc1C(=O)OCC(=O)c1c(N)n(C)c(=O)n(C)c1=O	none (no result: D2 PAM-2, B2AR arrestin, D2 ag-2, D2 antag)
O=C(NCCN1CCOCC1)c1cc([N+](=O)[O-])ccc1Cl	none
CN(C)c1ccc(C#Cc2ccc3cc(CCO)oc(=O)c3c2)cc1	none | D3 arrestin ag inactive | D2 ag-3 inactive
CCCCN(CC)CCCNC(=O)CC1Nc2ccccc2NC1=O (centres undefined)	D2 ag-2 74.7, D2 antag 40.5 | D3 arrestin ag inactive | D2 ag-3 inactive
COCc1ccc(-c2ccc3c(c2)c(C#Cc2ccsc2)c(-c2cc(OC)cc(OC)c2)n3C)cc1	none | D3 arrestin ag inactive | D2 ag-3 inactive
O=C(Nc1ccc(C(=O)NCCCN2CCN(c3ccccc3)CC2)cc1)C1=CSCCO1	D2 ag-1 44.4, D2 ag-2 81.8, D2 antag 81.4 | D3 arrestin ag inactive | D2 ag-3 inconclusive
O=C(Nc1cccc2ccccc12)c1csc([C@@H]2C[C@H](O)[C@@H](CO)O2)n1	none (no result: D2 PAM-2, B2AR arrestin, D2 ag-2, D2 antag)
Cc1ccc(C(=O)NCN2CCN(c3ccccc3)CC2)cc1	none
CCCOP(=O)(c1ccc(N(C)C)cc1)C(O)c1ccc(Br)cc1 (centres undefined)	none
CC1=Nc2ccccc2/C1=C/c1nc(-c2ccc(C)s2)oc1O	none (no result: D2 PAM-2, D2 ag-2, D2 antag)
O=C(CCCc1nc(-c2ccccc2)no1)Nc1cccnc1	none (no result: D2 PAM-2, D2 ag-2, D2 antag)
Cc1n[nH]c(C)c1CCC(=O)N/N=C/c1cccs1	none | D3 arrestin ag inactive | D2 ag-3 inactive
O=C(NCCc1ccccc1)c1coc(=O)c(Br)c1	D2 ag-2 38.9 | D3 arrestin ag inactive | D2 ag-3 inactive
CC(C)OC(=O)CN1C(=O)S/C(=C/c2ccc(N3CCCCC3)o2)C1=O	none | D3 arrestin ag inactive | D2 ag-3 inactive
